Several values for one entry are separate records, joined by “and”; a condition that tells them apart may be missing. Equal values may be shown once. A structure can be active in one record and inactive in another. Activity calls are given as the source filed them. The calls were made as follows: active = hit-call score of the fitted dose curve at least 0.9, where 1 is the maximum; inactive = score below 0.9.
Tests used:
[1] = ATG_GRE_CIS: Attagene CIS-FACTORIAL HepG2 Assay for human Glucocorticoid Response Elements (GRE) (AID 2282947); settings: HepG2 GRE cis-reporter, Attagene multiplex mRNA; actives raise or lower the signal
Method in brief: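 Multiplexed cis-reporter mRNA induction, HepG2, 24 h post-dose. RT-PCR, FAM-labelled, HpaI-digested amplicons by CE. Bidirectional fit vs DMSO.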

[2] = ATG_ISRE_CIS: Attagene CIS-FACTORIAL HepG2 Assay for human Interferon Regulatory Factor 1 (IRF1) binding to an Interferon-Stimulated Response Element (ISRE) (AID 2282948); settings: HepG2 ISRE cis-reporter (Attagene), mRNA transcription readout; actives raise or lower the signal
Method in brief: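 Endogenous transcription factor activity read as reporter transcript abundance via RT-PCR and capillary electrophoresis. HepG2 cells transiently transfected, 24 h chemical exposure. Gain or loss fitted against DMSO baseline.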

[3] = ATG_M_32_CIS: Attagene CIS-FACTORIAL HepG2 Assay for M32 Transcription Factor (Internal Marker) (AID 2282949); settings: HepG2 Attagene cis-factorial M32 reporter, mRNA; actives raise or lower the signal;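 also: background control marker of the multiplexed CIS panel rather than a real target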
Method in brief: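 Using DMSO as baseline, bidirectional curve fits were applied to reporter mRNA signals. These came from transiently transfected HepG2 cells exposed for 24 h, with RNA analysed by RT-PCR, FAM primer extension, HpaI digestion and CE.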

[4] = ATG_M_06_CIS: Attagene CIS-FACTORIAL HepG2 Assay for M06 Transcription Factor (Internal Marker) (AID 2282950); settings: HepG2 Attagene CIS-FACTORIAL M06 internal marker reporter; actives raise or lower the signal
Method in brief: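 Steps: transfect HepG2 with multiplexed cis-element reporter constructs; dose chemical 24 h; extract RNA with DNase treatment; reverse-transcribe, PCR-amplify, 6-FAM label, HpaI digest; separate fragments by capillary electrophoresis. Activity fitted both directions versus DMSO.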

[5] = target: Hypoxia-inducible factor 1-alpha (Homo sapiens) (UniProt Q16665); experiment: ATG_HIF1a_CIS: Attagene CIS-FACTORIAL HepG2 Assay for human Hypoxia Inducible Factor 1 (HIF1A) (AID 2282951); settings: HepG2 Attagene cis-factorial HIF1a reporter transcription; actives raise or lower the signal
Method in brief: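 HepG2 cells transiently transfected with multiple cis-regulated reporter transcription units measure endogenous transcription factor activity. After 24 h exposure, reporter mRNA is quantified by RT-PCR with 6-FAM labelling, HpaI digestion and capillary electrophoresis. Bidirectional fitting against DMSO.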

[6] = target: Hepatocyte nuclear factor 6 (Homo sapiens) (UniProt Q9UBC0); experiment: ATG_HNF6_CIS: Attagene CIS-FACTORIAL HepG2 Assay for human Hepatocyte Nuclear Factor 6 (HNF6) (AID 2282952); settings: HepG2 Attagene cis-factorial HNF6 reporter transcription; actives raise or lower the signal
Method in brief: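 Twenty-four-hour chemical treatment of reporter-transfected HepG2 cells precedes RNA isolation, DNase-treated reverse transcription and PCR of reporter sequences. Labelled fragments are sized by capillary electrophoresis and fitted bidirectionally versus DMSO.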

[7] = target: Heat shock factor protein 1 (Homo sapiens) (UniProt Q00613); experiment: ATG_HSE_CIS: Attagene CIS-FACTORIAL HepG2 Assay for human Heat Shock Transcription Factor 1 (HSE) (AID 2282953); settings: HepG2 HSE cis-reporter, Attagene RNA transcription; actives raise or lower the signal
Method in brief: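 Cells were transfected with cis-element-driven reporter constructs, dosed for 24 h, then total RNA was reverse-transcribed and reporter cDNA amplified, FAM-labelled and digested with HpaI. Fragments were resolved by capillary electrophoresis; gain or loss was fitted against DMSO.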

[8] = ATG_MRE_CIS: Attagene CIS-FACTORIAL HepG2 Assay for human Metal Responsive Element (MRE) (AID 2282954); settings: HepG2 MRE cis-reporter transcription, Attagene multiplex; actives raise or lower the signal
Method in brief: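 Multiplexed cis-reporter assay in human HepG2 liver cells, 24 h incubation with test chemical. Reporter transcripts measured by RT-PCR and capillary electrophoresis; values from bidirectional curve fitting versus DMSO.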

[9] = ATG_PBREM_CIS: Attagene CIS-FACTORIAL HepG2 Assay for human Phenobarbital-responsive Enhancer Module (PBREM) (AID 2282955); settings: HepG2 PBREM cis-reporter, Attagene multiplexed transcription; actives raise or lower the signal
Method in brief: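 HepG2 cells transiently transfected with multiple cis-regulated reporter units measure endogenous transcription factor activity; 24 h compound exposure. Reporter mRNA quantified by RT-PCR, fluorescent labelling, HpaI digestion and capillary electrophoresis; bidirectional fit versus DMSO.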

[10] = target: Paired box protein Pax-6 (Homo sapiens) (UniProt P26367); experiment: ATG_Pax6_CIS: Attagene CIS-FACTORIAL HepG2 Assay for human Paired Box 6 (PAX6) (AID 2282956); settings: HepG2 CIS-FACTORIAL PAX6 reporter transcription, RNA readout; actives raise or lower the signal
Method in brief: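 Read-out is reporter transcript level, measured by RT-PCR with fluorescent primer extension and capillary electrophoresis after 24 h dosing of transfected HepG2 cells. Activity in either direction fitted relative to DMSO control.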

[11] = ATG_PXRE_CIS: Attagene CIS-FACTORIAL HepG2 Assay for human Pregnane X Receptor Element (PXRE) (AID 2282957); settings: HepG2 Attagene CIS-FACTORIAL PXRE reporter, mRNA; actives raise or lower the signal
Method in brief: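 Bidirectional activity, baselined to DMSO, derived from reporter mRNA fluorescence (RT-PCR plus capillary electrophoresis) in HepG2 cells bearing cis-promoter reporter units, 24 h exposure.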

[12] = ATG_PPRE_CIS: Attagene CIS-FACTORIAL HepG2 Assay for human Peroxisome Proliferator-activated Response Element (PPRE) (AID 2282958); settings: HepG2 PPRE cis-element reporter, Attagene transcription factor profiling; actives raise or lower the signal
Method in brief: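 HepG2 cells are transiently transfected with multiplexed cis-promoter reporter units to report endogenous PPAR activity. After 24 h dosing, reporter mRNA is read by RT-PCR and capillary electrophoresis. Fitting is bidirectional against DMSO.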

[13] = ATG_RORE_CIS: Attagene CIS-FACTORIAL HepG2 Assay for human RAR-related Orphan Receptor Element (RORE) (AID 2282959); settings: HepG2 Attagene cis-factorial RORE reporter, mRNA; actives raise or lower the signal
Method in brief: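 HepG2 cells carrying transiently transfected cis-regulated reporter units; RORE-driven reporter mRNA quantified 24 h post-dosing by RT-PCR, 6-FAM primer extension, HpaI digestion and capillary electrophoresis. Bidirectional fit versus DMSO.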

[14] = ATG_Sox_CIS: Attagene CIS-FACTORIAL HepG2 Assay for human SRY-box transcription factor (SOX) (AID 2282960); settings: HepG2 Attagene cis-factorial SOX reporter, mRNA; actives raise or lower the signal
Method in brief: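 HepG2 cells transiently transfected with multiple cis-regulated reporter units, then dosed for 24 h. Reporter mRNA quantified by RT-PCR, fluorescent labelling, HpaI digestion and capillary electrophoresis; bidirectional fit versus DMSO.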

[15] = target: Transcription factor Sp1 (Homo sapiens) (UniProt P08047); experiment: ATG_Sp1_CIS: Attagene CIS-FACTORIAL HepG2 Assay for human Specificity Protein 1 (Sp1) (AID 2282961); settings: HepG2 Sp1 cis-reporter transcription, actives raise or lower the signal
Method in brief: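 HepG2 cells transiently transfected with multiplexed cis-regulated reporter constructs, chemical exposure 24 h. Reporter mRNA quantified by RT-PCR with capillary electrophoresis; bidirectional fit relative to DMSO.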

[16] = ATG_SREBP_CIS: Attagene CIS-FACTORIAL HepG2 Assay for human Sterol Regulatory Element Binding (SREBP) (AID 2282962); settings: HepG2 Attagene cis-factorial SREBP reporter, mRNA; actives raise or lower the signal
Method in brief: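 Endogenous SREBP activity read as cis-element-driven reporter transcript in transiently transfected HepG2, 24 h post-dosing; quantified via RT-PCR plus capillary electrophoresis of fluorescent fragments. Gain or loss of signal fitted relative to DMSO baseline.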

[17] = target: Signal transducer and activator of transcription 3 (Homo sapiens) (UniProt P40763); experiment: ATG_STAT3_CIS: Attagene CIS-FACTORIAL HepG2 Assay for human Signal Transducer and Activator of Transcription 3 (STAT3) (AID 2282963); settings: HepG2, Attagene cis-factorial STAT3 reporter transcription; actives raise or lower the signal
Method in brief: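 Cis-factorial format: endogenous transcription factors in HepG2 drive transfected reporter units. After 24 h treatment, reporter RNA was reverse-transcribed, amplified, FAM-labelled and HpaI-digested before CE analysis; activity scored in both directions against DMSO.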

[18] = ATG_TA_CIS: Attagene CIS-FACTORIAL HepG2 Assay for human TA Basal Promoter (AID 2282964); settings: HepG2 Attagene CIS-factorial TA basal promoter reporter; actives raise or lower the signal
Method in brief: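 Steps: transfect HepG2 with MRTUs; dose 24 h; isolate RNA, DNase-treat, reverse-transcribe; PCR and FAM-label reporter cDNA; digest with HpaI 2h at 37 C; run capillary electrophoresis. Activity fitted both directions against DMSO.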

[19] = ATG_TCF_b_cat_CIS: Attagene CIS-FACTORIAL HepG2 Assay for human T-Cell-Factor with beta-catenin (TCF/b-cat) (AID 2282965); settings: HepG2 TCF/beta-catenin cis-reporter transcription, actives raise or lower the signal
Method in brief: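 Measured: reporter mRNA in HepG2 transiently transfected with cis-promoter reporter units, 24 h after chemical addition. Fitting was bidirectional, DMSO as negative control.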

[20] = ATG_TAL_CIS: Attagene CIS-FACTORIAL HepG2 Assay for human TAL Basal Promoter (AID 2282966); settings: HepG2 Attagene cis-factorial TAL promoter reporter; actives raise or lower the signal;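 also: background control endpoint measuring basal TAL promoter reporter mRNA not a specific factor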
Method in brief: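 Human hepatoma HepG2 cells, transfected with promoter-regulated reporter units, were treated 24 h. Reporter transcript levels, measured through RT-PCR and capillary electrophoresis, were fitted for gain or loss relative to DMSO.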

Paired box protein Pax-6 (Homo sapiens), sequence (P26367 whole entry, looked up): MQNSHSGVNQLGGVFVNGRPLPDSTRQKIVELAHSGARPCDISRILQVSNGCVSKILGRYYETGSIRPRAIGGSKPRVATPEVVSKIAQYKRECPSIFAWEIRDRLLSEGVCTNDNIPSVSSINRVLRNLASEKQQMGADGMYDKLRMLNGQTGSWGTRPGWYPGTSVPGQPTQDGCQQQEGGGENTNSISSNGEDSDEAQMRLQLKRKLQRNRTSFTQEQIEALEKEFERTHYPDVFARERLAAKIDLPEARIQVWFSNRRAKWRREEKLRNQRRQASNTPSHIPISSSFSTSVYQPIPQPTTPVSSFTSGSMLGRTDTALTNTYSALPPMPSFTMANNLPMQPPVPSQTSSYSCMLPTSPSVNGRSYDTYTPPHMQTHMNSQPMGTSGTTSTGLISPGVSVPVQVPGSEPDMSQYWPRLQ
Hepatocyte nuclear factor 6 (Homo sapiens), sequence (Q9UBC0 whole entry, looked up, the tested form may be a part): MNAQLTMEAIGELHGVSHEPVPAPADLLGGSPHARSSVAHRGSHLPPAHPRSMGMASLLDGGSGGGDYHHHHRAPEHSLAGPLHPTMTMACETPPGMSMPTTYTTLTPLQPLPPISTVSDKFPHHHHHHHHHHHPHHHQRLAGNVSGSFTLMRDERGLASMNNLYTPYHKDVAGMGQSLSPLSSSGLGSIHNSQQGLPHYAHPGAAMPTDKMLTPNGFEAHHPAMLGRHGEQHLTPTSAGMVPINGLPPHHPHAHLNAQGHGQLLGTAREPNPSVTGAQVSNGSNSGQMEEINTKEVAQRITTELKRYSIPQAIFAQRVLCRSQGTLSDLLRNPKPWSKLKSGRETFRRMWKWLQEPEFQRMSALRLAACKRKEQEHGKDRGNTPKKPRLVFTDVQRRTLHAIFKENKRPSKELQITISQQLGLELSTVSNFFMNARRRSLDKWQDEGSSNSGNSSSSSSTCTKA
Signal transducer and activator of transcription 3 (Homo sapiens), sequence (P40763 whole entry, looked up): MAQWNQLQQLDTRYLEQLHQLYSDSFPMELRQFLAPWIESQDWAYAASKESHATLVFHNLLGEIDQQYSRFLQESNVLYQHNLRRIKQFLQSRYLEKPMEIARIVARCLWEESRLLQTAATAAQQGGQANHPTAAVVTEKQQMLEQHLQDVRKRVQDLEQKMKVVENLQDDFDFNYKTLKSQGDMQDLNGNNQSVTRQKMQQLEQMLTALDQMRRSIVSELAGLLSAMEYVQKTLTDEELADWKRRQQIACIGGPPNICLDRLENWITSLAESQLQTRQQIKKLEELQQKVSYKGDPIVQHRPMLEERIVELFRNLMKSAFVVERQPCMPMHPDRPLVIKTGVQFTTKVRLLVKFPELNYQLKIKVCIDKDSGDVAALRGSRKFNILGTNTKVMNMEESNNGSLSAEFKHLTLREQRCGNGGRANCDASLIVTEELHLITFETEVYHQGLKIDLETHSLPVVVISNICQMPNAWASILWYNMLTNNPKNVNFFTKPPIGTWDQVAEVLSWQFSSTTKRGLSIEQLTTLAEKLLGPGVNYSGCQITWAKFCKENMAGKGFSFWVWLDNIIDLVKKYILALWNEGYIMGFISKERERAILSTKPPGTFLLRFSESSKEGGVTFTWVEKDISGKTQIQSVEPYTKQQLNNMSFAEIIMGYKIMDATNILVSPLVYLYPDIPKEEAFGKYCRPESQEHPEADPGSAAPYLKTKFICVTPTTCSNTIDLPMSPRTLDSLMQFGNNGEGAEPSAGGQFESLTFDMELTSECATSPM
Hypoxia-inducible factor 1-alpha (Homo sapiens), sequence (Q16665 whole entry, looked up): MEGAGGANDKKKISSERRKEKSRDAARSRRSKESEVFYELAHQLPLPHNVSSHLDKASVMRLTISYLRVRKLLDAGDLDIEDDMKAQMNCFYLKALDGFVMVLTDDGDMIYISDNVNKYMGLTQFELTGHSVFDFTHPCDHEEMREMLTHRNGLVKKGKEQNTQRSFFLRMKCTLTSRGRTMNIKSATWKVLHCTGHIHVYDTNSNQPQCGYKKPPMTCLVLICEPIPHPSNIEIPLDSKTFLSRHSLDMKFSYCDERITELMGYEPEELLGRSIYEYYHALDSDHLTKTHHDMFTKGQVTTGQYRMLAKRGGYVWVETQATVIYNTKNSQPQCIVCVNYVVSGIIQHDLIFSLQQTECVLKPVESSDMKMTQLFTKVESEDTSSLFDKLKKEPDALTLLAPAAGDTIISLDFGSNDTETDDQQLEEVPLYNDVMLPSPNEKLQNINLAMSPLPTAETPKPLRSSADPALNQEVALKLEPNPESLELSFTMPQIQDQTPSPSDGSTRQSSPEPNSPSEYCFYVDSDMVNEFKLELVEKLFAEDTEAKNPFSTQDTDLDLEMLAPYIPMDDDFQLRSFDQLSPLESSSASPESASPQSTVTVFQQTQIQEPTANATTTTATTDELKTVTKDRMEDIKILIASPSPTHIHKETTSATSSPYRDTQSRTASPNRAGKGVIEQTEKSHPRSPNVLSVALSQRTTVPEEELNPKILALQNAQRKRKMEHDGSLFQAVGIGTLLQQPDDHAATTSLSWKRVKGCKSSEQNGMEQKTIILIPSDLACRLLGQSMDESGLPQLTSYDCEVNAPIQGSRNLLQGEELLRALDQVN
Heat shock factor protein 1 (Homo sapiens), sequence (Q00613 whole entry, looked up, the tested form may be a part): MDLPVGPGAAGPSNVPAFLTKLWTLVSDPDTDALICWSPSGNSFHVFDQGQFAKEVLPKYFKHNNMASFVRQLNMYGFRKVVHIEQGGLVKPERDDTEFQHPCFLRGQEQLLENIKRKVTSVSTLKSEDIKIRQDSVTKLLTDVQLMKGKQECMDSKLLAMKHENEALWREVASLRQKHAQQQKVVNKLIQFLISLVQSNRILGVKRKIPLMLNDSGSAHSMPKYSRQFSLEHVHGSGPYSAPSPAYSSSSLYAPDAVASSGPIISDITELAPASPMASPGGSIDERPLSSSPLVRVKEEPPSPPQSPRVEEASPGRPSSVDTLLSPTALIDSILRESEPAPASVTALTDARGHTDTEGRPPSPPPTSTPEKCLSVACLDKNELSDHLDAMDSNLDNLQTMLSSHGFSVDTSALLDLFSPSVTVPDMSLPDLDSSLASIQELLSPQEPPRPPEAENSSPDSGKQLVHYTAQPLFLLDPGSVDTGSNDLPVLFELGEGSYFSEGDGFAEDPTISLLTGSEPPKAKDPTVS
Transcription factor Sp1 (Homo sapiens), sequence (P08047 whole entry, looked up): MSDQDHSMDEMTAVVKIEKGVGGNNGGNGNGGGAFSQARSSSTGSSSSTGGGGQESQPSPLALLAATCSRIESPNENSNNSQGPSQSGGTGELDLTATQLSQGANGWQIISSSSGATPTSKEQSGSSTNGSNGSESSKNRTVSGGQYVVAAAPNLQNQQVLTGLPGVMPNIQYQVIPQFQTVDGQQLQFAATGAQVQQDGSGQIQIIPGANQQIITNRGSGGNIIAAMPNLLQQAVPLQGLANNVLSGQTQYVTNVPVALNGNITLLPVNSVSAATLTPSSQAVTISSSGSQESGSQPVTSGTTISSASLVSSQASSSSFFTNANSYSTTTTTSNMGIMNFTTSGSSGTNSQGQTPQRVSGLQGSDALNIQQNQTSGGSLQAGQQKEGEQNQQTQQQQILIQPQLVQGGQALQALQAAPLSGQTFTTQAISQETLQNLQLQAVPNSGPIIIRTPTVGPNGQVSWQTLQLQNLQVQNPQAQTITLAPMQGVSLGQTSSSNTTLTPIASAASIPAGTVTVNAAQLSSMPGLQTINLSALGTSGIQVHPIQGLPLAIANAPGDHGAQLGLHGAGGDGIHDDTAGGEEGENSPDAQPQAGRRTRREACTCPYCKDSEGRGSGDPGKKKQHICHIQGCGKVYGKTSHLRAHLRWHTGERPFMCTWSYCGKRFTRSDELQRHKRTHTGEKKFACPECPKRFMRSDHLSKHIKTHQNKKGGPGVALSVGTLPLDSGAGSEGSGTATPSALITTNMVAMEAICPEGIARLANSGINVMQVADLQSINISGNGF

CNc1cnn(-c2cccc(C(F)(F)F)c2)c(=O)c1Cl
outcome [1]: inactive
outcome [2]: inactive
outcome [3]: inactive
outcome [4]: inactive
outcome [5]: inactive
outcome [6]: inactive
AC50 [7]: 10.4 µM (active)
outcome [8]: inactive
outcome [9]: inactive
outcome [10]: inactive
AC50 [11]: 20.1 µM (active)
outcome [12]: inactive
AC50 [13]: 27.6 µM (active)
outcome [14]: inactive
outcome [15]: inactive
outcome [16]: inactive
outcome [17]: inactive
outcome [18]: inactive
outcome [19]: inactive
outcome [20]: inactive

CCOC(=O)COc1cc(-c2nn(C)c(OC(F)F)c2Cl)c(F)cc1Cl
outcome [1]: inactive
outcome [2]: inactive
outcome [3]: inactive
outcome [4]: inactive
outcome [5]: inactive
outcome [6]: inactive
outcome [8]: inactive
outcome [9]: inactive
outcome [10]: inactive
AC50 [11]: 47.3 µM (active)
outcome [12]: inactive
outcome [13]: inactive
outcome [14]: inactive
outcome [15]: inactive
outcome [16]: inactive
outcome [17]: inactive
outcome [18]: inactive
outcome [19]: inactive
outcome [20]: inactive

C=C(C)[C@H]1Cc2c(ccc3c2O[C@@H]2COc4cc(OC)c(OC)cc4[C@@H]2C3=O)O1
outcome [1]: inactive
outcome [2]: inactive
outcome [3]: inactive
outcome [4]: inactive
AC50 [5]: 0.0274 µM (active)
outcome [6]: inactive
outcome [7]: inactive
AC50 [8]: 0.0899 µM (active)
AC50 [9]: 0.0505 µM (active)
outcome [10]: inactive
outcome [11]: inactive
AC50 [12]: 0.0321 µM (active)
outcome [13]: inactive
outcome [14]: inactive
AC50 [15]: 0.039 µM (active)
AC50 [16]: 0.00445 µM (active)
outcome [17]: inactive
outcome [18]: inactive
outcome [19]: inactive
outcome [20]: inactive

CCOP(=O)(NC(C)C)Oc1ccc(SC)c(C)c1 (stereo not given)
outcome [1]: inactive
outcome [2]: inactive
outcome [3]: inactive
outcome [4]: inactive
outcome [5]: inactive
outcome [6]: inactive
outcome [8]: inactive
AC50 [9]: 16.2 µM (active)
outcome [10]: inactive
AC50 [11]: 2.73 µM (active)
AC50 [12]: 21.4 µM (active)
outcome [13]: inactive
outcome [14]: inactive
outcome [15]: inactive
AC50 [16]: 19.6 µM (active)
outcome [17]: inactive
outcome [18]: inactive
outcome [19]: inactive
outcome [20]: inactive

O=[N+]([O-])c1cc(C(F)(F)F)c(Cl)c([N+](=O)[O-])c1Nc1ncc(C(F)(F)F)cc1Cl
AC50 [1]: 20.3 µM (active)
outcome [1]: inactive
AC50 [2]: 16.6 µM (active)
outcome [2]: inactive
AC50 [3]: 18.1 µM (active)
outcome [3]: inactive
outcome [4]: inactive
outcome [5]: inactive
outcome [7]: inactive
outcome [8]: inactive
outcome [9]: inactive
AC50 [10]: 6.88 µM (active)
outcome [10]: inactive
AC50 [11]: 2.84 µM (active) and 1.27 µM (active)
AC50 [12]: 14.6 µM (active)
outcome [12]: inactive
outcome [13]: inactive
outcome [14]: inactive
outcome [15]: inactive
outcome [16]: inactive
AC50 [17]: 19.1 µM (active)
outcome [17]: inactive
AC50 [18]: 15.4 µM (active)
outcome [18]: inactive
AC50 [19]: 16.1 µM (active)
outcome [19]: inactive
outcome [20]: inactive

CCc1cccc(CC)c1N(COC)C(=O)CCl
outcome [1]: inactive
outcome [2]: inactive
outcome [3]: inactive
outcome [4]: inactive
outcome [5]: inactive
outcome [6]: inactive
outcome [7]: inactive
outcome [8]: inactive
outcome [9]: inactive
outcome [10]: inactive
AC50 [11]: 1.15 µM (active)
outcome [12]: inactive
outcome [13]: inactive
outcome [14]: inactive
AC50 [15]: 7.75 µM (active)
outcome [16]: inactive
outcome [17]: inactive
outcome [18]: inactive
outcome [19]: inactive
outcome [20]: inactive
